Laboratory results taken from PubChem BioAssay.
The source made the active and inactive calls.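 Rule for the calls, unless noted: active = fluorescence slope after compound addition differing from the mean of all screened samples at 99.7% confidence, in either direction; inactive = the rest.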

Assays:
[1] = inhibitors of TNFa-induced NFkB p65 translocation, primary screen, imaging, HUVEC, MLSMR starter and 10KST1 sets (AID 438;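 active = inhibition above 20% together with a positive visual image hit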;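 note: compound added about 3h40 before a 20 min TNFalpha stimulation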;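 for inhibition: signal is the nuclear over cytoplasmic p65 intensity ratio per well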); details: HUVEC TNFa-induced p65 nuclear translocation; cell count: measured here: nuclei count (cytotoxicity indicator), at 2.08 µM; inhibition: at 2 µM, stronger effect = higher value, 0% TNFa-plus-vehicle, 100% no-TNFa wells
[2] = inhibitors of mutant huntingtin aggregation, primary screen, imaging, exon1htt(103Q)mCFP cells, high-content imaging (AID 483;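 active = visual image review flags a hit and inhibition of aggregation exceeds 20%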;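 note: compound exposure lasted 3 days before fixation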;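 for nuclei count: percent of the per-plate median nuclei count of sample wells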); details: exon1htt(103Q)mCFP cell line, aggregate imaging, at 2 µM; inhibition of aggregation: stronger effect = higher value; nuclei count: measured here: cell count, toxicity
[3] = inhibitors of E-selectin induction by TNFa, primary screen, imaging, HUVEC, immunofluorescence, MLSMR starter and 10KST1 sets (AID 487;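 active = visually confirmed hit in the image check and inhibition above 20%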;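 for inhibition: signal is fraction of cell area covered by stained E-selectin grains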;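 for nuclei count: 100% = median nuclei count of all wells on the same plate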); details: HUVEC TNFalpha-induced E-selectin immunofluorescence imaging, at 2 µM; inhibition: stronger effect = higher value; nuclei count: measured here: cell number, toxicity
[4] = target: Voltage-gated potassium channel subunit beta-2 (Rattus norvegicus) (UniProt P62483); experiment: KvBeta enzyme negative modulators, primary screen, biochemical, NADPH fluorescence (AID 622;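 active = fluorescence slope higher than the sample average by over 3 SD, cut at about -0.22 in these data, passing the limit was not always enough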;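 note: slope of raw intensity against log time taken from 70 to 1610 s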); details: recombinant KvBeta, 4-cyanobenzaldehyde reduction, at 10 µM, stronger effect = higher value
Sequence of Voltage-gated potassium channel subunit beta-2 (Rattus norvegicus) (P62483 whole entry, looked up): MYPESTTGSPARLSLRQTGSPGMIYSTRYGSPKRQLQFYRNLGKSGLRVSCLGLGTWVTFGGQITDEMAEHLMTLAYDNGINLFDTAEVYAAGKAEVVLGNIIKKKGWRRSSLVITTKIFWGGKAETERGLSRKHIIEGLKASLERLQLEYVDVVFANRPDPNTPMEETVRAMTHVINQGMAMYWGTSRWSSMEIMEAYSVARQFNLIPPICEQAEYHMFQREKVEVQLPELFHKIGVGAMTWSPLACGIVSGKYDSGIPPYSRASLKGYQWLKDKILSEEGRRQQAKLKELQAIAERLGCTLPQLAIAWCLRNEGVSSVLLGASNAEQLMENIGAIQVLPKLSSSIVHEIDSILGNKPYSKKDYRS

[5] = target: Voltage-gated potassium channel subunit beta-2 (Rattus norvegicus) (UniProt P62483); experiment: KvBeta positive modulators, primary screen, biochemical, NADPH fluorescence (AID 623;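 active = NADPH fluorescence slope more negative than the mean of all samples by about 3 SD, 99.7% confidence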;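 note: fluorescence intensity change per second fitted from 20 to 320 s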); details: Recombinant KvBeta, NADPH fluorescence decrease slope, 10 min; at 10 µM; stronger effect = lower value
[6] = target: Alpha-2C adrenergic receptor (Homo sapiens) (UniProt P18825); experiment: modulators of alpha2C/GIRK thallium flux, primary screen, cell-based, HEK293 alpha2C/GIRK1/2 (AID 624); details: thallium flux BTC fluorescence, at 10 µM, actives lie on both sides;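 note: slope of fluorescence ratio to pre-addition baseline per second over 15 to 24 s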
Sequence of Alpha-2C adrenergic receptor (Homo sapiens) (P18825 whole entry, looked up): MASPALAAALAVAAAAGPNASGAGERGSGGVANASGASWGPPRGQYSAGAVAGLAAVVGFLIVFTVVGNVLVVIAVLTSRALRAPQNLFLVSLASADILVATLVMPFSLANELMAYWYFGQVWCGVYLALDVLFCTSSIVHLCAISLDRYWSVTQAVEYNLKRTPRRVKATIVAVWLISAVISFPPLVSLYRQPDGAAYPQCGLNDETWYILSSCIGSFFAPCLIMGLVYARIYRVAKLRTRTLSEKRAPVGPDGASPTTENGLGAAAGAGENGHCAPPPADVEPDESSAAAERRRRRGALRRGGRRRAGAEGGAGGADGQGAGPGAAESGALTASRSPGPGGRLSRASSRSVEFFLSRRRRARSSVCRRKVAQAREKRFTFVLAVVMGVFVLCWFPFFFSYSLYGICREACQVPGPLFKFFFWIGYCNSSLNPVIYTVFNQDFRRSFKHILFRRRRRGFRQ

[7] = inhibitors of Sendai virus-induced IRF3 signaling, primary screen, TLR/RLR signaling modifier project, cell-based, Sendai virus stimulus, luciferase, 10K MLSCN set (AID 602276;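 active = inhibition at or above 50% at 10 µM; inactive = inhibition below 50%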;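 note: firefly luciferase from ISG56 promoter only with Renilla not read in this screen; 0% = Sendai virus plus DMSO and 100% = medium plus DMSO without virus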); details: HEK293 RL24 IRF3 luciferase reporter, at 10 µM, stronger effect = higher value
[8] = inhibitors of poly I:C-induced TLR3 signaling, primary screen, cell-based, poly I:C stimulus, luciferase, 10K MLSCN set (AID 602277;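 active = inhibition of the reporter signal at or above 50%; inactive = inhibition below 50%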); details: HEK293-TLR3 RL24 IRF3 luciferase reporter, at 10 µM, stronger effect = higher value

Row | Compound | cell count [1] | inhibition [1] | inhibition of aggregation [2] | nuclei count [2] [%] | inhibition [3] | nuclei count [3] [%] | fluorescence slope [4] | NADPH fluorescence slope [5] | slope [6] | inhibition [7] | inhibition [8]
1 | CCOC(=O)C1C2C=CC3(CN(Cc4ccco4)C(=O)C13)O2 (stereo not drawn) | 480 | 5.5% (inactive) | 16.2% (inactive) | 114 | -57.8% (inactive) | 115 | -0.469 (inactive) | -6.4e-05 (inactive) | 0.00537 (inactive) | 13.9% (inactive) | 21.7% (inactive)
2 | CCC1Oc2ccc(C)cc2N(CC(=O)N(Cc2cccnc2)Cc2ccc(C)o2)C1=O (stereo not drawn) | 685 | -5.5% (inactive) | 13.1% (inactive) | 93.4 | -9.6% (inactive) | 103 | -0.599 (inactive) | -5e-05 (inactive) | 0.00383 (inactive) | 17.7% (inactive) | 24.3% (inactive)
3 | CC(C)OC(=O)CSc1nnc(-c2ccccn2)n1-c1ccccc1 | 306 | 1.6% (inactive) | -8.2% (inactive) | 102 | -11.2% (inactive) | 99.6 | -0.429 (inactive) | -7.9e-05 (inactive) | 0.00479 (inactive) | 4.23% (inactive) | 6.06% (inactive)
4 | CCOC(=O)c1ccc(NC(=O)Nc2ccn(C)n2)cc1 | 354 | 8.8% (inactive) | 11.9% (inactive) | 110 | -23.7% (inactive) | 100 | -0.383 (inactive) | -2.9e-05 (inactive) | 0.00615 (inactive) | -16.4% (inactive) | -66.8% (inactive)
5 | Cc1nc2sc(C(c3ccc(Br)cc3)N3CC(C)OC(C)C3)c(O)n2n1 (stereo not drawn) | 260 | -5.4% (inactive) | -0.8% (inactive) | 106 | -6.9% (inactive) | 114 | -0.437 (inactive) | -6.3e-05 (inactive) | 0.00564 (inactive) | 4.21% (inactive) | 17.4% (inactive)
6 | CCCc1nnc2n1N=C(c1ccc(-c3cc(Cl)ccc3Cl)o1)CS2 | 248 | 6.2% (inactive) | 4.8% (inactive) | 100 | 17.1% (inactive) | 89 | -0.447 (inactive) | -5.1e-05 (inactive) | 0.00311 (inactive) | 8.08% (inactive) | 29.1% (inactive)
7 | COc1ccc(S(=O)(=O)NC(C)C(=O)Nc2cccc(C(C)=O)c2)cc1 (stereo not drawn) | 255 | 2.4% (inactive) | 14.5% (inactive) | 97.3 | -2.9% (inactive) | 62.6 | -0.402 (inactive) | -2.7e-05 (inactive) | 0.00498 (inactive) | 14.3% (inactive) | 15.3% (inactive)
8 | O=C(CSc1nnc(NC(=O)C2CCC2)s1)NC1CC1 | 488 | 0.8% (inactive) | -8.1% (inactive) | 66.2 | -90.7% (inactive) | 106 | -0.313 (inactive) | -4.2e-05 (inactive) | 0.00536 (inactive) | 0.495% (inactive) | -3.07% (inactive)
9 | Cc1cc(C)cc(C(=O)N2CCC(C(N)=O)CC2)c1 | 706 | -3.5% (inactive) | -33.2% (inactive) | 109 | -54.3% (inactive) | 122 | -0.297 (inactive) | -4.1e-05 (inactive) | 0.00604 (inactive) | 13.6% (inactive) | 20.8% (inactive)
10 | CC1CCc2nn(CC(=O)NCCN3CCCCC3C)cc2C1 (stereo not drawn) | 621 | 12% (inactive) | -27.1% (inactive) | 106 | -11.5% (inactive) | 108 | -0.62 (inactive) | 6.4e-06 (inactive) | 0.00605 (inactive) | 7.09% (inactive) | 33.8% (inactive)
11 | COC(=O)c1ccccc1NC(=O)C1CC=CCC1C(=O)O (stereo not drawn) | 373 | 4.2% (inactive) | -0.6% (inactive) | 96.6 | 0.7% (inactive) | 98.1 | -0.479 (inactive) | -3.3e-05 (inactive) | 0.00613 (inactive) | 16.2% (inactive) | 22.4% (inactive)
12 | CC(=O)Nc1cc(N2C(=O)CCC2=O)ccc1Cl | 498 | 3.5% (inactive) | 12.7% (inactive) | 98.5 | 10.7% (inactive) | 110 | -0.509 (inactive) | 2.5e-05 (inactive) | 0.00539 (inactive) | 23% (inactive) | 20.8% (inactive)
13 | COc1ccc(C2C(C(=O)NCCN3CCOCC3)c3ccccc3C(=O)N2C2CCCCC2)cc1 (stereo not drawn) | 334 | 10.1% (inactive) | 12.7% (inactive) | 111 | -93.5% (inactive) | 111 | -0.611 (inactive) | -2.8e-05 (inactive) | 0.00399 (inactive) | 30.2% (inactive) | 26% (inactive)
14 | CN(Cc1nc(-c2ccncc2)no1)S(=O)(=O)c1ccccc1 | 560 | 0.6% (inactive) | -16.9% (inactive) | 103 | -18.6% (inactive) | 104 | -0.654 (inactive) | -4.4e-05 (inactive) | 0.00664 (inactive) | 12.9% (inactive) | 13.2% (inactive)
15 | O=C1CC(c2ccccc2)Cc2nc(N3CCc4ccccc43)ncc21 (stereo not drawn) | 403 | 1.2% (inactive) | -14.1% (inactive) | 95.7 | -134% (inactive) | 183 | -0.0564 (inactive) | -1.7e-05 (inactive) | 0.00498 (inactive) | 9.74% (inactive) | 2.35% (inactive)
16 | c1ccc(-c2nn3c(Cn4nnc5ccccc54)nnc3s2)nc1 | 574 | 2.1% (inactive) | 3.4% (inactive) | 103 | 13.7% (inactive) | 82.3 | -0.425 (inactive) | -2.3e-05 (inactive) | 0.0044 (inactive) | -11.7% (inactive) | -3.15% (inactive)
17 | CCOC(=O)c1ccccc1NC(=O)c1cc2sccc2n1C | 740 | -42.9% (inactive) | 5.5% (inactive) | 107 | -20.5% (inactive) | 101 | -0.483 (inactive) | 1.4e-05 (inactive) | 0.00572 (inactive) | -3.63% (inactive) | -15.2% (inactive)
18 | CCOC(=O)N1CCN(C(=O)c2ccc(CS(=O)(=O)c3c(Cl)cccc3Cl)o2)CC1 | 512 | -5% (inactive) | 2.1% (inactive) | 102 | -97.8% (inactive) | 116 | -0.419 (inactive) | -6.8e-05 (inactive) | 0.00631 (inactive) | -2.6% (inactive) | 21.2% (inactive)
19 | CCOC(=O)Nc1ccc2c(c1)N(C(=O)OCCN(C)C)c1ccccc1CC2 | 425 | -7.7% (inactive) | 25.6% (inactive) | 57.1 | -16.3% (inactive) | 75.4 | -0.563 (inactive) | -2.3e-05 (inactive) | 0.00722 (inactive) | 6.83% (inactive) | 30.5% (inactive)
20 | COc1cc(Br)cc(CN2CCN(C/C=C/c3ccccc3)CC2)c1O | 273 | 5.8% (inactive) | -5% (inactive) | 98.5 | 3% (inactive) | 108 | -0.606 (inactive) | -8.8e-06 (inactive) | 0.00359 (inactive) | -0.336% (inactive) | -8.7% (inactive)
21 | COc1ccc(-c2nnc(SCC(=O)Nc3sc4c(c3C#N)CCC4)n2CC2CCCO2)cc1 (stereo not drawn) | 846 | 4.6% (inactive) | 13.5% (inactive) | 103 | -171% (inactive) | 131 | -0.591 (inactive) | -5.3e-05 (inactive) | 0.00872 (inactive) | 7.87% (inactive) | 15.5% (inactive)
22 | Cc1cc(C)c(NC(=O)CSc2nnc(-c3ccncc3)n2Cc2ccco2)c(C)c1 | 412 | -5% (inactive) | -19.2% (inactive) | 111 | -107% (inactive) | 113 | -0.335 (inactive) | -3.5e-05 (inactive) | 0.00447 (inactive) | 5.1% (inactive) | 10.2% (inactive)
23 | Cc1c(C#N)c2ncnc(-c3ccccc3)c2n1-c1ccccc1 | 287 | 0.4% (inactive) | -11.3% (inactive) | 99.5 | -8.1% (inactive) | 108 | -0.448 (inactive) | -0.000103 (inactive) | 0.00601 (inactive) | 15.3% (inactive) | 34.5% (inactive)
24 | COc1ccc(CCNC(=O)C2CC(=O)N(c3ccccc3)C2)cc1OC (stereo not drawn) | 336 | -2.5% (inactive) | -5.4% (inactive) | 102 | 22.4% (inactive) | 109 | -0.452 (inactive) | 8.4e-07 (inactive) | 0.00653 (inactive) | 16.9% (inactive) | 25.7% (inactive)
25 | Cc1ccc(CNc2cc(-c3nn4c(C)nnc4s3)ccc2C)s1 | 679 | 8.6% (inactive) | -34.9% (inactive) | 2.1 | -76.3% (inactive) | 102 | -0.444 (inactive) | -1.1e-05 (inactive) | 0.00646 (inactive) | 5.73% (inactive) | 13.7% (inactive)
26 | COc1ccc(CCNc2oc(COc3ccc(F)cc3)nc2C#N)cc1 | 407 | -9.8% (inactive) | 8.7% (inactive) | 88.8 | 17% (inactive) | 74.8 | -0.608 (inactive) | -3.3e-06 (inactive) | 0.00681 (inactive) | 15.6% (inactive) | 23.5% (inactive)
27 | O=C(Sc1nnnn1C1CCCCC1)c1cccs1 | 242 | 13.8% (inactive) | 7.4% (inactive) | 91.3 | -291% (inactive) | 129 | -0.317 (inactive) | 1.5e-05 (inactive) | 0.00618 (inactive) | 15.9% (inactive) | 13.5% (inactive)
28 | C=CCn1c(SCc2ccc(C#N)cc2)nnc1-c1cccc(Cl)c1 | 397 | -11.3% (inactive) | 10.7% (inactive) | 95.4 | -62.4% (inactive) | 187 | -0.421 (inactive) | -4.1e-05 (inactive) | 0.00297 (inactive) | 11.7% (inactive) | 35.5% (inactive)
